Measurements taken from PubChem BioAssay (NCATS).
Inconclusive results are not listed. Entries that show only a call come without a potency. Calls of active or inactive are those of the source. The call rests on the fitted dose curve; in most records, active means well fitted cell-killing curve with a large enough effect; inconclusive means small, poorly fitted or top-dose-only effect; inactive means flat fitted curve, though single readings scatter.

Assay: qHTS of pediatric cancer cell lines to identify multiple opportunities for drug repurposing: Primary screen for control Hh wild type fibroblast cells (AID 1347106); further: nearly all actives have a fitted effect of over 55% in size;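 on activity change, negative = cytotoxic: a drop in luminescence marks cytotoxicity and a rise apparent proliferation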
Details: Hh wild-type fibroblast viability, CellTiter-Glo luminescence, 48 h; series mostly up to 46 µM; activity change, negative = cytotoxic: at the top concentration
Description: Drug repurposing or repositioning has been offered as a strategy for drug development in oncology programs. This approach has special potential for childhood cancers and other rare or orphan diseases, where the expected return on new drug development has been a disincentive to pharmaceuticals.
In this project we exploit the poly-pharmacology of drugs to discover new indications via phenotypic screening of a panel of 19 well-characterized cell lines derived from solid tumors seen in children and adolescents. The goal is to identify approved drugs with previously unrecognized anticancer properties that has the potential to reveal new mechanisms and biological processes involved in carcinogenesis or drug resistance. We employed a titration-based paradigm (quantitative high-throughput screening or qHTS), where all compounds were tested at multiple concentrations for their effect on cell viability. Concentration-response curves (CRCs) were derived directly from the primary screen, and both potency and efficacy values were used to identify compounds with robust bioactivity profiles. We screened the NIH Chemical Genomics Center (NCGC) Pharmaceutical Collection (NPC) and Mechanism Interrogation Plate (MIPE) small molecule collections of approved and investigational compounds against these cell lines; and measured metabolically active cells after 48 hours of compound treatment as a proxy for cell viability.
Assay Submitter: Nathalia J. Martinez, National Center for Advancing Translational Sciences, National Institutes of Health, Rockville, MD, USA; email: natalia.martinez@nih.gov
[1] Shen, M et al. Quantitative high-throughput phenotypic screening of pediatric cancer cell lines identifies multiple opportunities for drug repurposing. Oncotarget 2017 Dec 19;9(4):4758-4772. PMID 29435139.
The cells were obtained from University of North Carolina (UNC), Pediatric Preclinical Testing Program (PPT), and Coriell Institute (CI).
qHTS cell viability assay:
Cells were assayed in growth media at a density of 500-1,000 cells/well. Five microliters of cells were dispensed into 1,536-well, white, solid-bottom, TC-treated plates (Greiner Bio One) using a multidrop dispenser and incubated at 37 degrees C, 5% CO2, under a humidified atmosphere for 5 hours. Twenty-three nanoliters of compounds and controls (neutral control DMSO or positive control bortezomib at final concentration of 2.3 µM) were subsequently transferred by Kalypsys pintool. For primary screens, the MIPE collection was tested at 11-point dilutions (final concentrations range from 0.78 nM to 46 µM) and the NPC collection at 8-point dilutions (final concentrations range from 0.59 nM to 46 µM). Compounds tested in follow-up screens were assayed at 11-point dilutions. Cells were incubated for 48 hours, followed by addition of 3 µL of CellTiter-Glo (Promega). After a 15 min incubation at room temperature, samples were analyzed for luminescence intensity using a ViewLux High-throughput CCD imager equipped with clear filters.
Potency means the concentration at half of the fitted maximal effect.

SMILES | Potency | activity change, negative = cytotoxic
CC(C)NCC(O)c1ccc(O)c(O)c1 (stereo not given) | inactive | 
NC(=O)OCC(COC(N)=O)c1ccccc1 | inactive | 
CN(C)CCC=C1c2ccccc2C=Cc2ccccc21 | inactive | 
CCc1cccc2c3c([nH]c12)C(CC)(CC(=O)O)OCC3 (stereo not given) | inactive | 
CCOC(=O)Nc1ccc(NCc2ccc(F)cc2)nc1N | inactive | 
CN(C)C(=O)C(CCN1CCC(O)(c2ccc(Cl)cc2)CC1)(c1ccccc1)c1ccccc1 |  | -3.52% (inactive)
COc1ccc2[nH]cc(CCNC(C)=O)c2c1 |  | 10.1% (inactive)
C[C@](N)(Cc1ccc(O)c(O)c1)C(=O)O | inactive | 
Cc1cn([C@H]2C[C@H](N=[N+]=[N-])[C@@H](CO)O2)c(=O)[nH]c1=O |  | 4.12% (inactive)
COC(=O)Nc1nc2ccc(C(=O)c3cccs3)cc2[nH]1 |  | -10.5% (inactive)
COc1ccc(C2CNC(=O)C2)cc1OC1CCCC1 (stereo not given) | inactive | 
COc1cc2nc(N3CCN(C(=O)c4ccco4)CC3)nc(N)c2cc1OC |  | -3.38% [at 16.1 µM] (inactive)
O=C(C1CCCCC1)N1CC(=O)N2CCc3ccccc3C2C1 (stereo not given) | inactive | 
Cc1cc(C(C)(C)C)cc(C)c1CC1=NCCN1 | inactive | 
Cc1ccc(C(=O)Nc2ccc(S(=O)(=O)O)c3cc(S(=O)(=O)O)cc(S(=O)(=O)O)c23)cc1NC(=O)c1cccc(NC(=O)Nc2cccc(C(=O)Nc3cc(C(=O)Nc4ccc(S(=O)(=O)O)c5cc(S(=O)(=O)O)cc(S(=O)(=O)O)c45)ccc3C)c2)c1 | inactive | 
O=C(Nc1ccc([N+](=O)[O-])cc1Cl)c1cc(Cl)ccc1O |  | -18.8% [at 16.1 µM] (inactive)
O=C(c1ccc(OCCN2CCCCC2)cc1)c1c(-c2ccc(O)cc2)sc2cc(O)ccc12 | inactive | 
CN1CCN2c3ccccc3Cc3ccccc3C2C1 (stereo not given) | inactive | 
NCCCCCC(=O)O | inactive | 
Cc1cc(C(C)(C)C)c(O)c(C)c1CC1=NCCN1 | inactive | 

SMILES | Potency | activity change, negative = cytotoxic
CC(C)NCC(O)COc1ccc(CCOCC2CC2)cc1 (stereo not given) | inactive | 
Clc1ccccc1C(c1ccccc1)(c1ccccc1)n1ccnc1 | inactive | 
O=C1c2c(O)ccc(O)c2C(=O)c2c(NCCNCCO)ccc(NCCNCCO)c21 | 13.3 µM (active) | 
CC(CCc1ccc(O)cc1)NCCc1ccc(O)c(O)c1 (stereo not given) | inactive | 
C[C@H]1c2cccc(O)c2C(O)=C2C(=O)[C@]3(O)C(O)=C(C(N)=O)C(=O)[C@@H](N(C)C)[C@@H]3[C@@H](O)[C@@H]21 | inactive | 
COc1cc2c(c(OC)c1OC)-c1ccc(OC)c(=O)cc1[C@@H](NC(C)=O)CC2 | inactive | 
Cn1ccc2cc3c(cc21)CCN3C(=O)Nc1cccnc1 | inactive | 
Cc1ccc(-c2cc(C(F)(F)F)nn2-c2ccc(S(N)(=O)=O)cc2)cc1 | inactive | 
NCCc1cnc[nH]1 | inactive | 
C[C@@H]1CC(=O)NN=C1c1ccc(NN=C(C#N)C#N)cc1 | inactive | 
Nc1c2c(nc3ccccc13)CCCC2 | inactive | 
NC(=O)NO |  | 8.16% (inactive)
CN(C)c1nc(N(C)C)nc(N(C)C)n1 | inactive | 
CN1CCC(=C2c3ccccc3CC(=O)c3sccc32)CC1 |  | 19.2% (inactive)
COc1ccccc1OCC(O)CN1CCN(CC(=O)Nc2c(C)cccc2C)CC1 (stereo not given) | inactive | 
CC1(CN2CCC(n3c(=O)[nH]c4ccccc43)CC2)OCc2ccccc2-n2cccc21 (stereo not given) | inactive | 
Clc1ccc2c(c1)C(N1CCNCC1)=Nc1ccccc1O2 | inactive | 
CN(C)C(=N)N=C(N)N | inactive | 
Cn1c(=O)c2c(ncn2C)n(C)c1=O | inactive | 
CN(Cc1cnc2nc(N)nc(N)c2n1)c1ccc(C(=O)N[C@@H](CCC(=O)O)C(=O)O)cc1 | inactive | 
